Here are results for 6 compounds from PubChem BioAssay.

The source made the active and inactive calls.

One test concerns the target Albumin (Bos taurus) (UniProt P02769). The experiment in a line: bovine serum albumin binders on microarray, profiling panel, artefact control for SMM control protein annotation, biochemical, small-molecule microarray, Alexa647 label, 635/667 nm fluorescence (AID 1118).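 Note: score merges 667 nm emission intensity and signal-to-noise per printed compound spot.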 Particulars: BSA-A647 binding, fluorescence 635 nm, higher = more signal.
Test [1] is described as follows: small-molecule microarray binders of probe aXIP, primary screen, biochemical, NeuroSMM set, 635/667 nm fluorescence (AID 1119).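 Note: probe is the protein aXip251-270 applied at 1 µg/mL to compound-printed slides; binding of probe to printed compounds measured as 667 nm fluorescence plus signal to noise.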 The settings on record: higher = more signal, called active from +8 up or from −8 down.
Test [2] is described as follows: small-molecule binders of probe aNOTCH3, primary screen, biochemical, small-molecule microarray, 635/667 nm fluorescence (AID 1120).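 Note: probe is a biotin-tagged antibody raised against NOTCH3 rather than NOTCH3 protein; score merges spot fluorescence near 667 nm with spot signal to noise.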 Particulars: higher = more signal.
Test [3] is described as follows: small-molecule binders of probe aNOTCH2, primary screen, biochemical, small-molecule microarray, 635/667 nm fluorescence (AID 1121).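 Note: score merges feature fluorescence read at 667 nm with its signal to noise.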 Particulars: higher = more signal.
The target of test [4] is Carbonic anhydrase 2 (Homo sapiens) (UniProt P00918). The experiment in a line: CAII small-molecule binders, profiling panel, biochemical, small-molecule microarray, Alexa647-labelled CAII (AID 1122). The settings on record: CAII-A647 binding fluorescence, higher = more signal.
Test [5] in a line: COS7 lysate on small-molecule microarray, probe aHis, 635 nm (AID 1123).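 Note: z-score combines 667nm fluorescence intensity with signal-to-noise per printed compound spot.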 The settings on record: COS7 cell lysate, fluorescence, higher = more signal.
Test [6] is described as follows: compound binding in COS7 lysate, probe aLAP1, primary screen, cell lysate, small-molecule microarray (AID 1124).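 Note: lysate comes from COS7 cells expressing LAP1 and is applied at 0.3 µg/mL; score merges spot fluorescence near 667 nm with signal-to-noise over triplicate slides.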 Particulars: probe aLAP1, fluorescence, higher = more signal.
The test system of the next test is Sam68 (KHDRBS1). Briefly: Sam68 small-molecule binders, primary screen, biochemical, small-molecule microarray, 635 nm fluorescence (AID 1125).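 Note: score merges 667 nm channel intensity with signal to noise over triplicate slides.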 The settings on record: small-molecule microarray binding, higher = more signal.
Test [7] concerns Chordin-like protein 2 (CHRDL2). Briefly: CHRDL2 small-molecule binders, primary screen, biochemical, small-molecule microarray, 635 nm fluorescence (AID 1126).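 Note: printed compound slides probed with Chrdl2 protein at 4 µg/mL for 1 h at 4 C; score merges 667 nm emission intensity with signal to noise over three replicate slides.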 The settings on record: small-molecule microarray binding, fluorescence 635 nm; higher = more signal.
Test [8] concerns the target Concanavalin-A (Canavalia ensiformis) (UniProt P02866). Briefly: ConA small-molecule binders, primary screen, artefact control for SMM control protein annotation, biochemical, small-molecule microarray, Alexa647 label, 635 nm (AID 1127).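 Note: z combines 667 nm emission intensity with signal-to-noise across three replicate slides.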 The settings on record: ConA-A647 binding fluorescence, higher = more signal.
Test [9] in a line: anti-His antibody binders, primary screen, artefact control for SMM control protein annotation, biochemical, small-molecule microarray, 635 nm fluorescence (AID 1128).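 Note: score merges feature fluorescence with signal-to-noise for each printed compound spot.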 The settings on record: anti-His Alexa647 antibody binding, higher = more signal.
Test [10] concerns Human papillomavirus type 1a E7 protein (residues 1-88). Briefly: HPV1a E7 small-molecule binders, primary screen, biochemical, small-molecule microarray, residues 1-88, 635 nm (AID 1129). Particulars: small-molecule microarray binding, fluorescence 635 nm; higher = more signal.
In test [11] the target is Focal adhesion kinase 1 (Homo sapiens) (UniProt Q05397). The experiment in a line: small-molecule microarray binders of FAK, primary screen, biochemical, 635/667 nm fluorescence, BSA, DTT (AID 1130).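 Note: composite of spot emission at 667 nm and signal to noise over triplicate slides.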 The settings on record: PTK2 binding, 635 nm fluorescence, higher = more signal.
Test [12] relates to Fibrinogen (Alexa647-labelled). Briefly: fibrinogen binders on compound microarrays, profiling panel, artefact control for SMM control-protein annotation, biochemical, small-molecule microarray, 635/667 nm fluorescence (AID 1131).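 Note: z-score merges 667 nm fluorescence with per-spot signal-to-noise over triplicate slides.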 Particulars: fibrinogen-A647 binding fluorescence, higher = more signal.
Test [13] has as its target Follistatin (Homo sapiens) (UniProt P19883). The experiment in a line: follistatin binders on small-molecule microarrays, primary screen, biochemical, small-molecule microarray, 635/667 nm fluorescence (AID 1132). Particulars: FST binding, 635 nm fluorescence, higher = more signal.
Test [14] addresses Fibroblast growth factor 2 (Homo sapiens) (UniProt P09038). Briefly: FGF2 binders on small-molecule microarrays, primary screen, biochemical, small-molecule microarray, 635/667 nm fluorescence (AID 1133). Particulars: small-molecule microarray binding, FGF2, fluorescence 635/667; higher = more signal.
Test [15] is described as follows: mitochondrial membrane potential change in A549 cells, profiling panel, cell-based, JC-1 fluorescence, basal, 24 h, 100 nL (AID 1138).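 Note: A549 lung adenocarcinoma cells under basal conditions with no added stimulus; test concentration not given here.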 Particulars: higher = more signal.
In a further test the test system is Lefty1. Briefly: Lefty1 binders on small-molecule microarrays, primary screen, biochemical, small-molecule microarray, 635/667 nm fluorescence (AID 1139). The settings on record: small-molecule microarray binding, fluorescence 635/667; higher = more signal.
The test system of test [16] is wheat germ agglutinin (Triticum aestivum), Alexa647-labelled. Briefly: wheat germ agglutinin binders on compound microarrays, profiling panel, artefact control for SMM control-protein annotation, biochemical, small-molecule microarray, 635/667 nm fluorescence (AID 1140).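 Note: score merges 667 nm feature emission with signal to noise over triplicate slides.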 Particulars: WGA-A647 binding, 635 nm fluorescence, higher = more signal.
In test [17] the target is Luciferin 4-monooxygenase (Photinus pyralis) (UniProt P08659). Briefly: firefly luciferase enzyme inhibitors, primary screen, biochemical, luminescence, purified enzyme, 2006 set (AID 1141).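 Note: cell-free assay with purified firefly luciferase at 100 ng per well in PBS; test concentration not given here.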 Particulars: SteadyGlo luminescence, 30 min, higher = more signal, called active from +8 up or from −8 down.
Sequence of Luciferin 4-monooxygenase (Photinus pyralis) (P08659 whole entry, looked up): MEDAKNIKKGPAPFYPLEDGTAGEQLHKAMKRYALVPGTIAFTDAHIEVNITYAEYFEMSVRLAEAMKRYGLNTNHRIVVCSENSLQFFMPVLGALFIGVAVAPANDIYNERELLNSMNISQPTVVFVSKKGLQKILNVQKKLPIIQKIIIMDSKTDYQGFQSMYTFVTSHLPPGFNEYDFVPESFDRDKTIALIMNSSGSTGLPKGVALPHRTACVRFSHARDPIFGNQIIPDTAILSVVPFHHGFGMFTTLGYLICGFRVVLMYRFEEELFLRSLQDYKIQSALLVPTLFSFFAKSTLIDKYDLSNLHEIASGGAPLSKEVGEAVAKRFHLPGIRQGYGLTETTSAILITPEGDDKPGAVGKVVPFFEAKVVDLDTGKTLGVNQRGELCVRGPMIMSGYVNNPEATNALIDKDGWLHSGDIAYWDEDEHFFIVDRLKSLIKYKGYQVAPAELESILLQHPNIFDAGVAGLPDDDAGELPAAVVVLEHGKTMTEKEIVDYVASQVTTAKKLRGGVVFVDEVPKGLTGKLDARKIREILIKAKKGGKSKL

Sequence of Follistatin (Homo sapiens) (P19883 whole entry, looked up): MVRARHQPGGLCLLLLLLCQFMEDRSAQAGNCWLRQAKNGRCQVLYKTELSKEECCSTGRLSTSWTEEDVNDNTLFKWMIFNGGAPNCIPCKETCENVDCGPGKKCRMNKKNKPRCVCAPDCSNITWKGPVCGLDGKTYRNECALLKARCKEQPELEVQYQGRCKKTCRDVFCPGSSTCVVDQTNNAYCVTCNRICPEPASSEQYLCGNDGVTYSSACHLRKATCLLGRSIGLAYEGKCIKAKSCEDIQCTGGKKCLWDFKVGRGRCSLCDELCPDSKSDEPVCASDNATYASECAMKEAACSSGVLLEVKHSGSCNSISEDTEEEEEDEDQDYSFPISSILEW
Sequence of Fibroblast growth factor 2 (Homo sapiens) (P09038 whole entry, looked up): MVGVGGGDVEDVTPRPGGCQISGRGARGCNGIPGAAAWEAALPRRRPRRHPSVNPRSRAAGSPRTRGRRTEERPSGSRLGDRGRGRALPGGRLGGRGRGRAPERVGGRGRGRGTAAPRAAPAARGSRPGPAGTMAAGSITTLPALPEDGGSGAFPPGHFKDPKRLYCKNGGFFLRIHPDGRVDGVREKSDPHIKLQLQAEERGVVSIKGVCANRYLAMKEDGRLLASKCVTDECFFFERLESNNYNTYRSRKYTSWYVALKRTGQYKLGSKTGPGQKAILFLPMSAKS
Sequence of Concanavalin-A (Canavalia ensiformis) (P02866 whole entry, looked up): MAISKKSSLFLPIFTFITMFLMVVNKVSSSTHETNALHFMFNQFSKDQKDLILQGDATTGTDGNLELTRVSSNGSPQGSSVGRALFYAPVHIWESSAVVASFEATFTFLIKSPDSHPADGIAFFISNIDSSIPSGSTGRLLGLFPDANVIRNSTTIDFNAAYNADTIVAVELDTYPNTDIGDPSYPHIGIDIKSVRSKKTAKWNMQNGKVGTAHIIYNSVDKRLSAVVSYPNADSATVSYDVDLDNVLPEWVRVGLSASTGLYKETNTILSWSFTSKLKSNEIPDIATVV
Sequence of Albumin (Bos taurus) (P02769 whole entry, looked up): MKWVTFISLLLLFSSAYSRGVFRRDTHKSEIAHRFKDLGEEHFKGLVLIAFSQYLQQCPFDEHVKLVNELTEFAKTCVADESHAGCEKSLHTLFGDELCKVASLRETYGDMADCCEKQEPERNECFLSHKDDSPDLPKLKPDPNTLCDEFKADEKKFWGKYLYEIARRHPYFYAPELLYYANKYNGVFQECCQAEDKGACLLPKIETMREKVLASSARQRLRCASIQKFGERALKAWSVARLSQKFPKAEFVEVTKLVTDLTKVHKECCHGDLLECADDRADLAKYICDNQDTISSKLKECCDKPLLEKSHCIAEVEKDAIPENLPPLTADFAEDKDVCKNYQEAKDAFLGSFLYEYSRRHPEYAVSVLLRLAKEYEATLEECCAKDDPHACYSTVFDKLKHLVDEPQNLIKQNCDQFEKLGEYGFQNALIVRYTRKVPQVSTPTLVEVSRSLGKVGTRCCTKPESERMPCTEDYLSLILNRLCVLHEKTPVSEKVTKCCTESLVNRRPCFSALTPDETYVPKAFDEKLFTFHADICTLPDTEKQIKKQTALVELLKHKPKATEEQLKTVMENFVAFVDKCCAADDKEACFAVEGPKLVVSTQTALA
Sequence of Focal adhesion kinase 1 (Homo sapiens) (Q05397 whole entry, looked up): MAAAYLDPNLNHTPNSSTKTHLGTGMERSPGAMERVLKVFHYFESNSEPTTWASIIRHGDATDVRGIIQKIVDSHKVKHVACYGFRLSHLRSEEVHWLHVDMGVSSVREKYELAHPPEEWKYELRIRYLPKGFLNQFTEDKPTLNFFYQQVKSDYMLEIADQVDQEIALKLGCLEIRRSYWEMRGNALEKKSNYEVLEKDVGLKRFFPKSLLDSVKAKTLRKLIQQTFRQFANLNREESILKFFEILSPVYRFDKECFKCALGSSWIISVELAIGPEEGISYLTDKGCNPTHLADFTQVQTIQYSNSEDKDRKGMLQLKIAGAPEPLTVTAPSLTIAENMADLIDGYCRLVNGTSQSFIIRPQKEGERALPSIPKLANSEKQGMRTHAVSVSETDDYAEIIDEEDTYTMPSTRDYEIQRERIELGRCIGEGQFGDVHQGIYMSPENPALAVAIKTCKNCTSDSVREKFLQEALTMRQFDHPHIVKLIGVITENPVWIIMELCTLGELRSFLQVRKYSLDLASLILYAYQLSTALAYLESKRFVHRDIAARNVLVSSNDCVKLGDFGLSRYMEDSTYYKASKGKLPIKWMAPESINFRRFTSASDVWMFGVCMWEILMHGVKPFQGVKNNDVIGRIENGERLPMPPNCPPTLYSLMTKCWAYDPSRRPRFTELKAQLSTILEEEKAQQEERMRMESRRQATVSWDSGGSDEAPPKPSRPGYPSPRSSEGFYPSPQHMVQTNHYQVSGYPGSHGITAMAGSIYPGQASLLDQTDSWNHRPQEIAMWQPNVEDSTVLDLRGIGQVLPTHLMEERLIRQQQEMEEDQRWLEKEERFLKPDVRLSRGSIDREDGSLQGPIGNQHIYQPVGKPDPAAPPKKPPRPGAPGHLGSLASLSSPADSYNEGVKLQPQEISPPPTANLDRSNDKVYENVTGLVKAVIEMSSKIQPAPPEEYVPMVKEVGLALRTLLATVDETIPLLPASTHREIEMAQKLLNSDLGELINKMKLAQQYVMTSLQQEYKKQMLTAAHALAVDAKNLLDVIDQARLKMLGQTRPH

For the compound `COc1cc2c(cc1O)C(C)N(Cc1cccc(OC(F)(F)F)c1)CC2` (stereo not given), the composite z-score is 0.986 with Albumin (Bos taurus); -0.0204 in [2]; -0.0839 in [3]; 0.662 in test [4]; 2.23 in test [5]; 0.572 in test [6]. In addition, the composite z-score is 0.851 in the test on Sam68 (KHDRBS1); -0.236 in test [7]; 0.446 in test [8]; 1.72 in test [9]; 1.13 in test [10]; -0.135 in [11]. For the same compound, the composite z-score in test [12] is 0.966; in test [13] it was 0.659; in test [14], -0.258; in the test on Lefty1 it was 0.108; in test [16], 0.984. In [1], the composite Z-score was 0.414 (inactive). Moreover, the z-score was -0.681 in test [15] and 1.35 (inactive) in test [17].
Consider `COc1ccc([Si](C)(C)[C@H]2[C@H](CC(=O)N(CCO)Cc3ccccc3)O[C@@]3(C(=O)N(Cc4cccc(N5CCC5=O)c4)c4ccccc43)[C@@H]2C)cc1`, for which the composite z-score with Albumin (Bos taurus) is 0.378; in test [2], -0.0802; in test [3], -0.154; in test [4], 0.454; in test [5] it was 1.12; in [6], 0.782. Also, the composite z-score stood at 1.01 with Sam68 (KHDRBS1); 1.1 in test [7]; 1.11 in [8]; 2.18 in test [9]; 1.03 in test [10]; 0.222 in test [11]. Moreover, the composite z-score was 0.279 in test [12]; 1.12 in test [13]; 1.68 in test [14]; 1.33 with Lefty1; 0.767 in [16]. For the same compound, in test [1], the composite Z-score was 4.59 (inactive). The z-score in [15] was -0.166; in [17], 0.272 (inactive).
Consider `CCCCCN1CC=CC23O[C@@H]4C=CCOC(=O)[C@@H]4[C@H]2C(=O)N(CCCO)[C@@H]3C1=O` (stereo not given in full), for which the composite z-score in the test with Albumin (Bos taurus) is 1.02; in [2] it was -0.245; in test [3], -0.155; in [4], 0.851; in test [5] it was 2.39; in test [6], 0.937. The composite z-score in the test on Sam68 (KHDRBS1) is 1.28; in [7], -0.205; in test [8] it was 0.221; in test [9] it was 1.5; in test [10], 0.789; in [11], 0.532. In addition, the composite z-score in test [12] was -1.05; in [13], 0.105; in [14], -0.128; in the test on Lefty1 it was 0.632; in test [16] it was -0.895. In addition, the composite Z-score in test [1] is 1.01 (inactive). Further, the z-score in [15] was -0.483; in test [17], -0.0247 (inactive).
`[N-]=[N+]=NCc1ccccc1C[C@]1(C(=O)O)N=C(c2ccc(OCCCO)cc2)O[C@H]1c1ccccc1`: the composite z-score is 0.954 in the test with Albumin (Bos taurus); -0.0414 in test [2]; -0.0633 in [3]; 0.685 in [4]; 1.79 in test [5]; 0.249 in [6]. The composite z-score was 0.52 in the test on Sam68 (KHDRBS1); -0.741 in test [7]; 1.11 in test [8]; 1.29 in test [9]; 1.13 in test [10]; 0.165 in test [11]. In addition, the composite z-score in test [12] is 0.687; in test [13], 0.0944; in test [14], 0.87; in the test on Lefty1 it was -1.43; in [16] it was 1.2. The composite Z-score in test [1] is -0.37 (inactive). In addition, the z-score in test [15] was 0.0539; in test [17], 0.414 (inactive).
Regarding `COCCOC(=O)N1C(=O)[C@@]2(c3cc(C#CCC(C(=O)OC)C(=O)OC)ccc31)[C@H](c1ccccc1OCCO)N1[C@H](c3ccccc3)[C@H](c3ccccc3)OC(=O)[C@H]1[C@@H]2C(N)=O`, the composite z-score with Albumin (Bos taurus) is 0.101; in test [2], 0.173; in test [3], -0.0357; in [4], 0.503; in test [5] it was 2.03; in test [6] it was 1.5. Further, the composite z-score is 1.25 in the test with Sam68 (KHDRBS1); 0.237 in test [7]; 1.07 in [8]; 2.79 in test [9]; 1.19 in test [10]; -0.418 in [11]. Besides, the composite z-score in test [12] was determined as 0.942; in test [13] it was 1.08; in [14] it was 1.29; in the test on Lefty1 it was 0.714; in test [16] it was 1.1. The composite Z-score in [1] is -0.167 (inactive). Further, the z-score is 0.833 in test [15] and -0.834 (inactive) in test [17].
In the case of `COc1ccc(CCN2C(=O)[C@@]3(Cc4ccccc42)c2ccccc2C(=O)N(Cc2ccccc2Cl)[C@H]3c2ccc(CO)cc2)cc1`, the composite z-score with Albumin (Bos taurus) is -0.091; in test [2], -0.125; in test [3] it was -0.137; in [4] it was 0.855; in test [5] it was -0.247; in [6], 0.296. Further, the composite z-score was -0.383 with Sam68 (KHDRBS1); -1.06 in [7]; -0.199 in [8]; -1.74 in test [9]; -1.3 in [10]; -0.657 in [11]. Further, the composite z-score in [12] was -0.953; in test [13] it was -1.1; in [14] it was -0.157; in the test with Lefty1, -1.17; in test [16], -0.0043. Moreover, the composite Z-score in test [1] was -0.0503 (inactive). The z-score in test [15] is -0.599; in test [17], -0.822 (inactive).
